Results as given in PubChem BioAssay (EPA / NIEHS).
Where “and” joins values, the source holds several entries; their conditions need not be identical. Identical values can stand only once. Results filed as inconclusive are left out. Calls of active or inactive are those of the source. Rule for the calls: active = hit-call score of the fitted dose curve at least 0.9, where 1 is the maximum; inconclusive = response in the unintended direction; inactive = score below 0.9.

Target: human Thyroid hormone Receptor beta (TRb), THRB (gene 7068) (UniProt P10828)
Sequence (P10828 whole entry, looked up): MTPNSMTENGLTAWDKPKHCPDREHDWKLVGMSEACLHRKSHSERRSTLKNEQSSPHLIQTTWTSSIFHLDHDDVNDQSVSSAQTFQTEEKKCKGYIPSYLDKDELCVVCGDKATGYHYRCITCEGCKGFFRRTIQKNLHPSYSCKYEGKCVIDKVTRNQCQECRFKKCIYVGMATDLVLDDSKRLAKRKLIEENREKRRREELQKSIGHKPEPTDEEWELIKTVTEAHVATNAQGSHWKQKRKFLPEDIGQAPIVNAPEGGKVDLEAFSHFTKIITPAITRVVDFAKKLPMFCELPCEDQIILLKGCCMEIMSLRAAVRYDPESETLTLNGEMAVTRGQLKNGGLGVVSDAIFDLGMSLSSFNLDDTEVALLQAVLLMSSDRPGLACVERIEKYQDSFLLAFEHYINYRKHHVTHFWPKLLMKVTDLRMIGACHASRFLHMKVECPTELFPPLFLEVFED
Assay: ATG_hTRb_XSP2: Attagene TRANS-FACTORIAL Multi-Species (XSP2) HepG2 Assay for human Thyroid hormone Receptor beta (TRb) (AID 2283840);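 note: actives raise reporter mRNA so potency reflects agonist-like gain of signal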
How it was run: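 Read-out: reporter mRNA induction (RT-PCR, 6-FAM labeling, capillary electrophoresis), gain-of-signal relative to DMSO baseline. Transiently transfected HepG2 TRANS multiplex (NR-Gal4 chimeras, GAL4-UAS reporters), 24 h chemical exposure; medium contained 3 nM 6-alpha-fluorotestosterone plus 1.5 nM norgestrel.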

| Structure (SMILES) | outcome | AC50 |
| --- | --- | --- |
| CCC(=O)Nc1ccc(Cl)c(Cl)c1 | inactive | – |
| CCC(CC)Nc1c([N+](=O)[O-])cc(C)c(C)c1[N+](=O)[O-] | inactive | – |
| Nc1c(Cl)cc([N+](=O)[O-])cc1Cl | – | 27.6 µM (active) and 82.2 µM (active) |
| CCOP(=S)(OCC)Oc1ccc2c(C)c(Cl)c(=O)oc2c1 | inactive | – |
| C#CC(C)(C)NC(=O)c1cc(Cl)cc(Cl)c1 | inactive | – |
| COc1ccc(C(=CC(=O)N2CCOCC2)c2ccc(Cl)cc2)cc1OC | inactive | – |
| C#CCC1=C(C)C(OC(=O)C2C(C=C(C)C)C2(C)C)CC1=O (centres undefined) | inactive | – |

Test system: Sodium/Iodide Symporter (NIS), SLC5A5 (gene 6528)
Assay: CPHEA_Stoker_NIS_Inhibition_RAIU: CPHEA's Radioactive Iodide Uptake (RAIU) Assay for Sodium/Iodide Symporter (NIS) Inhibition, Stoker and Laws Labs (AID 2283841)
How it was run: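 Test chemicals, six concentrations from 0.001 to 100uM in 0.5% DMSO, were co-incubated with carrier-free 125I (final 329pM) on hNIS-HEK293T-EPA monolayers in pH 7.4 HEPES-buffered HBSS. Plates stood 2 hours at room temperature, then were washed cold and counted.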

| Structure (SMILES) | outcome | AC50 |
| --- | --- | --- |
| CCCSP(=O)(OCC)Oc1ccc(Br)cc1Cl (centres undefined) | inactive | – |
| O=[N+]([O-])c1cc(C(F)(F)F)c(Cl)c([N+](=O)[O-])c1Nc1ncc(C(F)(F)F)cc1Cl | – | 6.41 µM (active) |
| CC(COc1ccc(Oc2ccccc2)cc1)Oc1ccccn1 (centres undefined) | inactive | – |
| N#CSCSC#N | – | 18.3 µM (active) |
| Cc1cc(C2CC2)nc(Nc2ccccc2)n1 | – | 44 µM (active) |
| CCOP(=S)(OCC)OC(Cl)C(Cl)(Cl)Cl (centres undefined) | inactive | – |
| CCOP(=S)(OCC)SCCSCC | inactive | – |
| CCCOCC(=Nc1ccc(Cl)cc1C(F)(F)F)n1ccnc1 | – | 29 µM (active) |
| FC(F)C(F)(F)OCC(Cn1cncn1)c1ccc(Cl)cc1Cl (centres undefined) | inactive | – |
| CC(C)=CC1C(C(=O)OCN2C(=O)C3=C(CCCC3)C2=O)C1(C)C (centres undefined) | – | 32.9 µM (active) |
| CCCCSP(=O)(SCCCC)SCCCC | inactive | – |
| CCC(=O)Nc1ccc(Cl)c(Cl)c1 | inactive | – |
| CCC(CC)Nc1c([N+](=O)[O-])cc(C)c(C)c1[N+](=O)[O-] | inactive | – |
| CCCCN(CC)c1c([N+](=O)[O-])cc(C(F)(F)F)cc1[N+](=O)[O-] | inactive | – |
| CCOC(=O)COc1cc(-c2nn(C)c(OC(F)F)c2Cl)c(F)cc1Cl | inactive | – |
| CC1(C(=O)Nc2ccc(O)c(Cl)c2Cl)CCCCC1 | inactive | – |

| Structure (SMILES) | outcome | AC50 |
| --- | --- | --- |
| Nc1c(Cl)cc([N+](=O)[O-])cc1Cl | inactive | – |
| CON=C(C(=O)OC)c1ccccc1CON=C(C)c1cccc(C(F)(F)F)c1 | – | 2.05 µM (active) |
| C=C(C)[C@H]1Cc2c(ccc3c2O[C@@H]2COc4cc(OC)c(OC)cc4[C@@H]2C3=O)O1 | – | 0.0708 µM (active) |
| CCOP(=S)(OCC)Oc1ccc2c(C)c(Cl)c(=O)oc2c1 | – | 9.92 µM (active) |
| CCOP(=S)(OCC)Oc1ccc([N+](=O)[O-])cc1 | inactive | – |
| CC(C)N(C(=O)SCC(Cl)=C(Cl)Cl)C(C)C | – | 21.1 µM (active) |
| CSc1nc(NC(C)C)nc(NC(C)C)n1 | inactive | – |
| CC[C@H](C)[C@H]1O[C@]2(C=C[C@@H]1C)C[C@@H]1C[C@@H](C/C=C(\C)[C@@H](O[C@H]3C[C@H](OC)[C@@H](O[C@H]4C[C@H](OC)[C@@H](NC)[C@H](C)O4)[C@H](C)O3)[C@@H](C)/C=C/C=C3\CO[C@@H]4[C@H](O)C(C)=C[C@@H](C(=O)O1)[C@]34O)O2 | – | 13.3 µM (active) |
| CSC1=N[C@@](C)(c2ccccc2)C(=O)N1Nc1ccccc1 | inactive | – |
| COP(=O)(OC)OC(Br)C(Cl)(Cl)Br (centres undefined) | inactive | – |
| C#CCC1=C(C)C(OC(=O)C2C(C=C(C)C)C2(C)C)CC1=O (centres undefined) | – | 47.5 µM (active) |
| CCCCOC(=O)[C@@H](C)Oc1ccc(Oc2ccc(C#N)cc2F)cc1 | inactive | – |
| C[Si](Cn1cncn1)(c1ccc(F)cc1)c1ccc(F)cc1 | inactive | – |
| COc1cccc(C(=O)NN(C(=O)c2cc(C)cc(C)c2)C(C)(C)C)c1C | – | 15.8 µM (active) |
| CCOP(=S)(Oc1cnc(C(C)(C)C)nc1)OC(C)C (centres undefined) | inactive | – |

Test system: not listed separately
Assay: CPHEA_Stoker_NIS_Cytotoxicity: Cytotoxicity Assessment for CPHEA's Radioactive Iodide Uptake (RAIU) Assay for Sodium/Iodide Symporter (NIS) Inhibition, Stoker and Laws Labs (AID 2283897);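 for AC50: active means loss of ATP signal versus DMSO meaning cytotoxicity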
How it was run: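 Viability in hNIS-HEK293T-EPA cells is scored as a drop in luciferase-detected ATP following 2-hour room-temperature exposure (0.001–100uM; triplicate wells, three cell passages), with DMSO as negative control.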

| Structure (SMILES) | outcome | AC50 |
| --- | --- | --- |
| CCCSP(=O)(OCC)Oc1ccc(Br)cc1Cl (centres undefined) | inactive | – |
| O=[N+]([O-])c1cc(C(F)(F)F)c(Cl)c([N+](=O)[O-])c1Nc1ncc(C(F)(F)F)cc1Cl | – | 19.6 µM (active) |
| CC(COc1ccc(Oc2ccccc2)cc1)Oc1ccccn1 (centres undefined) | inactive | – |
| N#CSCSC#N | – | 41.4 µM (active) |
| Cc1cc(C2CC2)nc(Nc2ccccc2)n1 | inactive | – |
| CCOP(=S)(OCC)OC(Cl)C(Cl)(Cl)Cl (centres undefined) | inactive | – |
| CCOP(=S)(OCC)SCCSCC | inactive | – |
| CCCOCC(=Nc1ccc(Cl)cc1C(F)(F)F)n1ccnc1 | – | 38.1 µM (active) |
| FC(F)C(F)(F)OCC(Cn1cncn1)c1ccc(Cl)cc1Cl (centres undefined) | inactive | – |
| CC(C)=CC1C(C(=O)OCN2C(=O)C3=C(CCCC3)C2=O)C1(C)C (centres undefined) | – | 35.4 µM (active) |
| CCCCSP(=O)(SCCCC)SCCCC | inactive | – |
| CCC(=O)Nc1ccc(Cl)c(Cl)c1 | inactive | – |
| CCC(CC)Nc1c([N+](=O)[O-])cc(C)c(C)c1[N+](=O)[O-] | inactive | – |
| CCCCN(CC)c1c([N+](=O)[O-])cc(C(F)(F)F)cc1[N+](=O)[O-] | inactive | – |
| CCOC(=O)COc1cc(-c2nn(C)c(OC(F)F)c2Cl)c(F)cc1Cl | inactive | – |
| CC1(C(=O)Nc2ccc(O)c(Cl)c2Cl)CCCCC1 | inactive | – |

| Structure (SMILES) | outcome | AC50 |
| --- | --- | --- |
| Nc1c(Cl)cc([N+](=O)[O-])cc1Cl | inactive | – |
| CON=C(C(=O)OC)c1ccccc1CON=C(C)c1cccc(C(F)(F)F)c1 | inactive | – |
| C=C(C)[C@H]1Cc2c(ccc3c2O[C@@H]2COc4cc(OC)c(OC)cc4[C@@H]2C3=O)O1 | inactive | – |
| CCOP(=S)(OCC)Oc1ccc2c(C)c(Cl)c(=O)oc2c1 | – | 27.7 µM (active) |
| CCOP(=S)(OCC)Oc1ccc([N+](=O)[O-])cc1 | inactive | – |
| CC(C)N(C(=O)SCC(Cl)=C(Cl)Cl)C(C)C | – | 39.8 µM (active) |
| CSc1nc(NC(C)C)nc(NC(C)C)n1 | inactive | – |
| CC[C@H](C)[C@H]1O[C@]2(C=C[C@@H]1C)C[C@@H]1C[C@@H](C/C=C(\C)[C@@H](O[C@H]3C[C@H](OC)[C@@H](O[C@H]4C[C@H](OC)[C@@H](NC)[C@H](C)O4)[C@H](C)O3)[C@@H](C)/C=C/C=C3\CO[C@@H]4[C@H](O)C(C)=C[C@@H](C(=O)O1)[C@]34O)O2 | – | 23 µM (active) |
| CSC1=N[C@@](C)(c2ccccc2)C(=O)N1Nc1ccccc1 | inactive | – |
| COP(=O)(OC)OC(Br)C(Cl)(Cl)Br (centres undefined) | inactive | – |
| C#CCC1=C(C)C(OC(=O)C2C(C=C(C)C)C2(C)C)CC1=O (centres undefined) | inactive | – |
| CCCCOC(=O)[C@@H](C)Oc1ccc(Oc2ccc(C#N)cc2F)cc1 | inactive | – |
| C[Si](Cn1cncn1)(c1ccc(F)cc1)c1ccc(F)cc1 | inactive | – |
| COc1cccc(C(=O)NN(C(=O)c2cc(C)cc(C)c2)C(C)(C)C)c1C | inactive | – |
| CCOP(=S)(Oc1cnc(C(C)(C)C)nc1)OC(C)C (centres undefined) | inactive | – |
